This is an account of results in ChEMBL document CHEMBL1961873, “Compounds: GSK PKIS; Assays: Nanosyn kinase panel” (2012).

The target in assay [1] is Tyrosine-protein kinase CSK (Homo sapiens) (UniProt P41240). To be noted: at 1 µM.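 Note: each value is an averaged inhibition reading.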
Assay [2] deals with T1, Discoidin domain-containing receptor 2 (Homo sapiens) (UniProt Q16832).
T1 sequence (whole entry): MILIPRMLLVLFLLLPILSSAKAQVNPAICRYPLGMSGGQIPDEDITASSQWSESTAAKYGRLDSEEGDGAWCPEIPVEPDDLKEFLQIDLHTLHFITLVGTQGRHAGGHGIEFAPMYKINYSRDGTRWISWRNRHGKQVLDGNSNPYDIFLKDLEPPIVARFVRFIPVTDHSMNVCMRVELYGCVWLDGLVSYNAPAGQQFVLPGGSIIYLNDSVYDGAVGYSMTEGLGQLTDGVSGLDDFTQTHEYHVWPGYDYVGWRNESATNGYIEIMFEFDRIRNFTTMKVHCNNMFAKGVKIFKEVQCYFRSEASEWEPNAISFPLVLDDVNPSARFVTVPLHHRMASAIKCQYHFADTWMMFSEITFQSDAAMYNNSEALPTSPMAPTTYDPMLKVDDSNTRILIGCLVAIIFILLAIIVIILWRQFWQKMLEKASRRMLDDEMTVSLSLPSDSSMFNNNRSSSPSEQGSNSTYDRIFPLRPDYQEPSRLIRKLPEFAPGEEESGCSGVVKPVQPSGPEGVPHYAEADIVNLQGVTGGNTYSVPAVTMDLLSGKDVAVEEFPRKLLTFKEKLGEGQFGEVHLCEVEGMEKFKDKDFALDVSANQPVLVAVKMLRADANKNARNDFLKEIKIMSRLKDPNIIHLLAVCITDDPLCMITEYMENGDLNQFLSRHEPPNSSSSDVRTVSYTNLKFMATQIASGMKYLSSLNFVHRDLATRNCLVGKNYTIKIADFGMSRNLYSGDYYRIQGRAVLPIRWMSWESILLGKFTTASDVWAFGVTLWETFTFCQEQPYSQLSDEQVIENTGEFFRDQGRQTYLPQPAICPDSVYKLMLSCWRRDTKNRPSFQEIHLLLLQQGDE
To be noted: at 0.1 µM.

For assay [3], the target named is T1, Discoidin domain-containing receptor 2 (Homo sapiens). To be noted: at 1 µM.
The target in assay [4] is Epidermal growth factor receptor (Homo sapiens) (UniProt P00533). To be noted: at 0.1 µM.
Assay [5] has the same target. To be noted: at 1 µM.
Assay [6] has as its system Epidermal growth factor receptor (Homo sapiens), P00533 [L858R]. The conditions noted are these: at 0.1 µM.
The test system is the same in assay [7]. To be noted: at 1 µM.
For assay [8], the system named is Epidermal growth factor receptor (Homo sapiens), P00533 [L861Q]. To be noted: at 0.1 µM.
Assay [9] shares this test system. The conditions noted are these: at 1 µM.
Assay [10] relates to Epidermal growth factor receptor (Homo sapiens), P00533 [T790M]. The conditions noted are these: at 0.1 µM.

SMILES strings stand for the structures.

Sequence of Epidermal growth factor receptor (Homo sapiens), P00533 [L861Q] (P00533 whole entry L861Q): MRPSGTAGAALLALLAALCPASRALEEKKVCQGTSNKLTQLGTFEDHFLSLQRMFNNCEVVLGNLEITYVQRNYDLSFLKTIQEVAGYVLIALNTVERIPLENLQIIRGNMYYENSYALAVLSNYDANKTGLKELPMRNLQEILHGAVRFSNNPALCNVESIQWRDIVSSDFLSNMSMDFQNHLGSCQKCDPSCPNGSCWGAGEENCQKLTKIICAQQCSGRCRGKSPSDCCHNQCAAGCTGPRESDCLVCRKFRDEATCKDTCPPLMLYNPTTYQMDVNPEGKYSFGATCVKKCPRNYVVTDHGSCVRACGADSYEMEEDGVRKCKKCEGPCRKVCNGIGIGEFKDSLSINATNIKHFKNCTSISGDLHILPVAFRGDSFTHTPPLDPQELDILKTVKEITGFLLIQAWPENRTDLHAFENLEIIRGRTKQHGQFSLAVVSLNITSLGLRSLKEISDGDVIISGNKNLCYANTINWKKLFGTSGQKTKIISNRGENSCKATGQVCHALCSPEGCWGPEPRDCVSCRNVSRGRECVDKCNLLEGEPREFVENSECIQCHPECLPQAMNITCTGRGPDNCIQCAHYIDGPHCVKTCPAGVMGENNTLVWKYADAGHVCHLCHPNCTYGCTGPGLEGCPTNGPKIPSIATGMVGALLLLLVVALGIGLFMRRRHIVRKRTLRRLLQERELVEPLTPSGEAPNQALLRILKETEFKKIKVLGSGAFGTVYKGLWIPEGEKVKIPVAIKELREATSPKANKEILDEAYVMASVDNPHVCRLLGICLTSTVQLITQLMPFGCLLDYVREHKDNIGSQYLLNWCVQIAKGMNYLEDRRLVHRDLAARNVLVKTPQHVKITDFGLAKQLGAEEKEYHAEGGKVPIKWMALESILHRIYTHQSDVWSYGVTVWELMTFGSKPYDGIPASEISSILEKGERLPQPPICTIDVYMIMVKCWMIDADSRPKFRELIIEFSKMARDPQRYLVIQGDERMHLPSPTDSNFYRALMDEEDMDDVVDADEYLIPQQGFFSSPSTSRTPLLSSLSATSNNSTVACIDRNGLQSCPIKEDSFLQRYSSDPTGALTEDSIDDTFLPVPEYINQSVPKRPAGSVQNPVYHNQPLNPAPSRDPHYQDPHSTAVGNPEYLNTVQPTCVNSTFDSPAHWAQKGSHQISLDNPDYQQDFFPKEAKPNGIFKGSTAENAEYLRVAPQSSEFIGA
Sequence of Epidermal growth factor receptor (Homo sapiens) (P00533 whole entry): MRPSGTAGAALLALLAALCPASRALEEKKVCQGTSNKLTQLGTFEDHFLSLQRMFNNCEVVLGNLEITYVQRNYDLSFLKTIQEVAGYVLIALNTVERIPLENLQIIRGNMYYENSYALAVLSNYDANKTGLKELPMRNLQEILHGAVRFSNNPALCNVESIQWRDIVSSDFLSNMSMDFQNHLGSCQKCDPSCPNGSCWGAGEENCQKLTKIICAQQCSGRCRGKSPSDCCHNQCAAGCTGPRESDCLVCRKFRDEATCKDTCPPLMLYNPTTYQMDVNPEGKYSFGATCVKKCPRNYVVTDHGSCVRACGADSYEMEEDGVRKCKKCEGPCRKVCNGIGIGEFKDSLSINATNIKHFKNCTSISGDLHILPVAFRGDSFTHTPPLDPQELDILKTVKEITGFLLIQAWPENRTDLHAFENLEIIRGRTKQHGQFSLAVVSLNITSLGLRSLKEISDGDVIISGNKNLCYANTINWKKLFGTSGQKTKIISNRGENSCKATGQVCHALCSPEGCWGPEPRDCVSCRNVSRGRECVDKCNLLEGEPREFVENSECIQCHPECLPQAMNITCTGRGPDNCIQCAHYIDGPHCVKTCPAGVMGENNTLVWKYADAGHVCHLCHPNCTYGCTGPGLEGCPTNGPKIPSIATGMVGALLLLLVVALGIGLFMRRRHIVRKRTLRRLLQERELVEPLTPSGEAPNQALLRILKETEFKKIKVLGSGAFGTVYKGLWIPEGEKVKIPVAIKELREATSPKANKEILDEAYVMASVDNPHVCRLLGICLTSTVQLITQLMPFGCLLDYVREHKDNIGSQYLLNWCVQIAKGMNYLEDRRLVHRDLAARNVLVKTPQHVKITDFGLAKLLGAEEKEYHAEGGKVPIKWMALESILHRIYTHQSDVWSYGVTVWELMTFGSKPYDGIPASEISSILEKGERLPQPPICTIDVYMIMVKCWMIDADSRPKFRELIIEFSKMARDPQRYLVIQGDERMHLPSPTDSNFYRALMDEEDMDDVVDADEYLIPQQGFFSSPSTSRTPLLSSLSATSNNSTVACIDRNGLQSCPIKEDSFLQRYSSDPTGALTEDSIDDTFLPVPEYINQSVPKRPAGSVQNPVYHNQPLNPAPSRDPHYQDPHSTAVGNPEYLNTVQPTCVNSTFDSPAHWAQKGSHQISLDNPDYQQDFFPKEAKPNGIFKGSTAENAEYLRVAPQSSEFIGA
Sequence of Epidermal growth factor receptor (Homo sapiens), P00533 [T790M] (P00533 whole entry T790M): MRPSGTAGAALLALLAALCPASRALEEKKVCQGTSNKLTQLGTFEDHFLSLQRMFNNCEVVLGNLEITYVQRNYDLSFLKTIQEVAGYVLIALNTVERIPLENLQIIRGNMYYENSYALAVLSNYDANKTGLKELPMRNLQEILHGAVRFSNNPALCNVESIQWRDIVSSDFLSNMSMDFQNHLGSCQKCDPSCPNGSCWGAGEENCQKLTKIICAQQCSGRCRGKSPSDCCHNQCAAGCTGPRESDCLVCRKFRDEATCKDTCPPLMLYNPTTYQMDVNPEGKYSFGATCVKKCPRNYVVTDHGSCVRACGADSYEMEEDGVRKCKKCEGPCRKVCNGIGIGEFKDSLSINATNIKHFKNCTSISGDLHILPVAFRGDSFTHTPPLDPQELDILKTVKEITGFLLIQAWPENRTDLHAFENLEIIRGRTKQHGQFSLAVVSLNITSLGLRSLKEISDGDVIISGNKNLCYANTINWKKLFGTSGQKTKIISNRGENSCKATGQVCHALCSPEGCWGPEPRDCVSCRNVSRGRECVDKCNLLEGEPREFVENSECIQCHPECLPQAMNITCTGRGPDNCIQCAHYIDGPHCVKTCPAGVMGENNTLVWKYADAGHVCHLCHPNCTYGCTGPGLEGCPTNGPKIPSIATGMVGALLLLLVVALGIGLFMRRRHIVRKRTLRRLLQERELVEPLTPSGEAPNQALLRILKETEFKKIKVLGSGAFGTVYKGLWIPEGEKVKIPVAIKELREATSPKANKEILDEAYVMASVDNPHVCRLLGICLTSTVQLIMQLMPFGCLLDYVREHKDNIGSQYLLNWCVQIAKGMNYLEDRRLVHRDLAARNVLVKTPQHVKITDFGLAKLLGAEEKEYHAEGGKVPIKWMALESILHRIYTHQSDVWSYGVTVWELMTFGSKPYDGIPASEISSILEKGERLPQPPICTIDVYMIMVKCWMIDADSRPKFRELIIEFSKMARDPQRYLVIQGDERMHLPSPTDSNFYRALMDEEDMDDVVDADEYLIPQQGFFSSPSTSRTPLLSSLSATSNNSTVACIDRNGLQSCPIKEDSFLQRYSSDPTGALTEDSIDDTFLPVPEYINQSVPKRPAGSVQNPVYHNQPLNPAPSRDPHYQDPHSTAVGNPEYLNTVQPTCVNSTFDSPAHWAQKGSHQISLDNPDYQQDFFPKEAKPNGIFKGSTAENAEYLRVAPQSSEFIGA
Sequence of Epidermal growth factor receptor (Homo sapiens), P00533 [L858R] (P00533 whole entry L858R): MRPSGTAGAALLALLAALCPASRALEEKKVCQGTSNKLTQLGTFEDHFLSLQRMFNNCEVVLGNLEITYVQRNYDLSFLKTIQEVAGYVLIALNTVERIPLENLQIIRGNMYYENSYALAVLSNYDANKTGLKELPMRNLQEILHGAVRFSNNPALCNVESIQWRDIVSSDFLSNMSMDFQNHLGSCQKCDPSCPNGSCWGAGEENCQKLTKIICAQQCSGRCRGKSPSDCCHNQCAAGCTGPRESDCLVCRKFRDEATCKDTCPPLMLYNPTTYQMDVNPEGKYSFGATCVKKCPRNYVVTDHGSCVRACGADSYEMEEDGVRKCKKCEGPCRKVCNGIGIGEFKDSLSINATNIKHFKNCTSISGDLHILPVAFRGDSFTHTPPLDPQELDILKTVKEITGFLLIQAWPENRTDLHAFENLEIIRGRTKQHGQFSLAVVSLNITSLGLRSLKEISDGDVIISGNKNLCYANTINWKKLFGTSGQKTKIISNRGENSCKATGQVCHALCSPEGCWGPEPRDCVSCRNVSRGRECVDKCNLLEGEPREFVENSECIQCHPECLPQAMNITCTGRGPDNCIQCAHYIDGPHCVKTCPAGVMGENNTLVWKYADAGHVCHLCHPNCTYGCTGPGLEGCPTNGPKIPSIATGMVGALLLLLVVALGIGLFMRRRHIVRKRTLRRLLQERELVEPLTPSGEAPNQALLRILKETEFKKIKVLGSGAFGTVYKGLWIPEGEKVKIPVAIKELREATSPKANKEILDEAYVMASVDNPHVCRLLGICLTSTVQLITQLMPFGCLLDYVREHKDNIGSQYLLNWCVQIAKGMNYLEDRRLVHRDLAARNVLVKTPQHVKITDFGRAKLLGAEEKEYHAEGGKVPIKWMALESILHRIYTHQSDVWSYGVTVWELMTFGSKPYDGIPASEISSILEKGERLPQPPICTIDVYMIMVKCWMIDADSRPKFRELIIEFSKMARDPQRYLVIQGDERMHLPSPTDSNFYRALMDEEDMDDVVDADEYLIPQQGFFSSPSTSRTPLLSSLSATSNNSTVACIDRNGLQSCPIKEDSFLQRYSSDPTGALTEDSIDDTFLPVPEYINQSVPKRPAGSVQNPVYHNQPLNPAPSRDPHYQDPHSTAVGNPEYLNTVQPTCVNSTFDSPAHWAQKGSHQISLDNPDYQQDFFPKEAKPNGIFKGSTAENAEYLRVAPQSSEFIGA

Broadly, the inhibition is the drop in the measured response relative to a control, in per cent. In the case of `COc1ccc(-c2cc3c(N)ncnc3o2)cc1`, the inhibition in assay [1] was -0.98%; in assay [2] it was -0.42%; in assay [3], 0.02%; in [4], 0.82%; in assay [5], 2%; in [6] it was 0.82%. Also, the inhibition in assay [7] was -0.02%; in assay [8] it was -0.61%; in assay [9] it was -1.15%; in assay [10] it was -2.23%.
On to `c1cc(-c2cnn3nc(N4CCOCC4)ccc23)nc(NC2CC2)n1`, for which the inhibition stood at 5.31% in assay [1]; 1.38% in assay [2]; 3.9% in assay [3]; 4.04% in assay [4]; 6.33% in assay [5]; 5.72% in assay [6]. For the same compound, the inhibition in [7] was 2.16%; in [8], 3.88%; in [9], 2.28%; in assay [10] it was 2.15%.
Take `CCNC(=O)O[C@H]1CN[C@H](C#Cc2cc3ncnc(Nc4ccc(OCc5cccc(F)c5)c(Cl)c4)c3s2)C1`: the inhibition in assay [1] was determined as 7.41%; in assay [2], 2.66%; in assay [3] it was 1.39%; in [4], 86.6%; in assay [5], 98%; in [6] it was 32.5%. The inhibition in [7] is 81%; in assay [8], 37.6%; in [9], 67%; in assay [10] it was 2.9%.
`NS(=O)(=O)c1ccc(N/N=C2\C(=O)Nc3ccc4ncccc4c32)cc1`: the inhibition in assay [1] turned out to be 9.03%; in assay [2], 0.92%; in assay [3], 6.09%; in assay [4], 0.87%; in assay [5], 6.7%; in assay [6], 1.35%. The inhibition in [7] is 2.75%; in [8], 1.5%; in assay [9], -1.33%; in assay [10], 1.15%.
Regarding `CC(C)COC(=O)c1ccc2c(c1)/C(=C/Nc1ccc(S(N)(=O)=O)cc1)C(=O)N2`, the inhibition in [1] was -1.85%; in [2], -1.05%; in [3], 2.05%; in assay [4], 1.64%; in assay [5] it was 4.58%; in [6] it was -0.29%. The inhibition in assay [7] is 0.49%; in assay [8], -1.62%; in assay [9], -0.46%; in [10], -1.76%.
As to `COc1ccc(CNC(=O)c2ccc(-c3cc(-c4nnc(C)o4)ccc3C)cc2)cc1`, the inhibition amounted to 6.32% in assay [1]; 4.36% in assay [2]; 4.67% in assay [3]; 2.84% in assay [4]; 4.15% in assay [5]; 0.12% in [6]. The inhibition in [7] is 8.38%; in [8], 1.79%; in [9] it was 7.03%; in assay [10], 1.31%.
Take `CS(=O)(=O)CCNCc1coc(-c2ccc3ncnc(Nc4ccc(OCc5ccccc5)cc4)c3c2)c1`: the inhibition in assay [1] was 5.24%; in [2] it was 1.75%; in [3], 1.8%; in assay [4], 80.3%; in [5], 92.2%; in assay [6], 30.6%. Moreover, the inhibition in assay [7] is 82.5%; in assay [8], 39.1%; in assay [9], 76%; in assay [10], 2.61%.
Regarding `CN1CCC(n2cnc(-c3ccc(F)cc3)c2-c2ccnc(N)n2)CC1`, the inhibition was found to be 1.95% in [1]; 0.93% in assay [2]; 1.6% in assay [3]; 5.7% in assay [4]; 12.2% in assay [5]; 3.61% in assay [6]. Besides, the inhibition in [7] was 16.5%; in assay [8], 1.43%; in assay [9] it was 6.75%; in assay [10], -0.02%.
For `CCn1cc(-c2ccnc3[nH]ccc23)c(-c2cccc(NC(=O)Nc3ccc(OCc4ccccc4)cc3)c2)n1`, the inhibition in assay [1] is 2.9%; in assay [2] it was 2.59%; in [3], 21%; in [4], -1.36%; in assay [5] it was 2.86%; in assay [6], -3.83%. The inhibition in assay [7] was -3.23%; in assay [8] it was -1.65%; in assay [9], 2.37%; in [10] it was -1.87%.
Consider `Nc1ncc(-c2cccc(S(N)(=O)=O)c2)c2scc(-c3ccc(F)c(Cl)c3)c12`, for which the inhibition turned out to be 73.3% in assay [1]; 2.61% in assay [2]; 11.2% in assay [3]; 0.5% in assay [4]; 14.2% in assay [5]; 5.06% in assay [6]. The inhibition amounted to 23.1% in [7], 5.17% in [8], 10.2% in [9] and 3.18% in assay [10].
Regarding `COC(=O)Nc1nc2ccc(S(=O)(=O)c3ccc(NC(=O)Nc4cc(C(F)(F)F)ccc4F)cc3)cc2[nH]1`, the inhibition in assay [1] was -1.83%; in assay [2], 10.3%; in assay [3], 62.7%; in [4], 0.69%; in assay [5], 7.04%; in assay [6], -0.69%. In addition, the inhibition turned out to be 1.58% in assay [7], 0.81% in [8], 2.11% in assay [9] and 2.47% in assay [10].
Regarding `CCn1c(-c2nonc2N)nc2cnc(Oc3cccc(NC(=O)c4ccc(N(C)C)cc4)c3)cc21`, the inhibition is -0.54% in assay [1]; 1.4% in assay [2]; 1.45% in assay [3]; 2.76% in assay [4]; 1.68% in [5]; 1.49% in assay [6]. The inhibition in assay [7] was 1.2%; in assay [8], 1.12%; in [9], -0.57%; in [10], 0.09%.
Take `COc1cccc(-n2ncc3c(N/N=C/c4ccc(F)cc4)ncnc32)c1`: the inhibition in [1] was determined as 11.4%; in assay [2], 1.69%; in assay [3] it was 4.36%; in assay [4] it was 0.53%; in assay [5], 7.92%; in [6] it was 11.6%. The inhibition in [7] was determined as 34.9%; in [8], 5.16%; in [9], 12%; in assay [10], 1.96%.
`Cc1ccc(O)cc1Nc1ccnc2cc(-c3ccccn3)ccc12`: the inhibition worked out at 57.1% in [1]; 20.3% in [2]; 74% in [3]; 57.7% in assay [4]; 91.9% in assay [5]; 88.8% in assay [6]. Further, the inhibition in assay [7] came out at 97.8%; in [8], 59.8%; in assay [9], 91.9%; in assay [10] it was 5.49%.
For the compound `CS(=O)(=O)CCNCc1ccc(-c2ccc3ncnc(Nc4ccc(OCc5ccccc5)c(C(F)(F)F)c4)c3c2)o1`, the inhibition in [1] was found to be 3.7%; in assay [2], 1.76%; in assay [3], 1.84%; in assay [4], 12.5%; in assay [5] it was 71.2%; in assay [6], 9.52%. The inhibition in assay [7] worked out at 50.1%; in assay [8] it was 17.8%; in [9], 41.7%; in [10], 2.35%.
Take `CCn1c(-c2nonc2N)nc2c(C#CC(C)(C)O)ncc(OC3CCNCC3)c21`: the inhibition was 1.26% in [1]; 0.94% in [2]; 1.03% in assay [3]; 1.89% in assay [4]; 3.18% in assay [5]; -0.6% in [6]. Further, the inhibition in assay [7] was 2.18%; in assay [8], -0.91%; in assay [9], -0.16%; in [10], -0.25%.
